Many of the other results were omitted from the sample, so hits are more common in it than they were.
Tgondii IFNg = inhibitors of Toxoplasma gondii growth with IFN-gamma; Toxoplasma gondii growth in IFN-gamma-treated host cells; hits give low values; activity change, negative = inhibition, % (test concentration not listed); hit rate 3.8% among 69,000; AID 1259416; in the data active = activity change below about -70%, passing the limit was not always enough;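 also: host cells are HeLa cells infected with Toxoplasma gondii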
* = called active by the depositor; ! = a repeat was not active.

SMILES	Tgondii IFNg
O=C(Nc1ccc(Cl)cc1)OCc1cccc(COC(=O)Nc2ccc(Cl)cc2)n1	-98.5*
COc1ccc(-c2cc(-c3ccc(OC)cc3)nc(-c3ccc(C)o3)c2)cc1	36.9
Oc1ccc(COCc2ccccc2)c2cccnc12	-95.9*
CO[C@H]1CN(C)C(=O)c2ccc(NC(=O)c3nc4ccccc4s3)cc2OC[C@H](C)N(Cc2cccnc2)C[C@H]1C	-112.9*
COc1ccc(CNC(=O)C2=C(C)C(=O)OC23CCN(S(=O)(=O)c2cccs2)CC3)cc1	19.1
COc1cc(C(F)(F)F)nc2ccc(C#CCOC(=O)Nc3cccc(Cl)c3)cc12	-108.7*
Cc1cc(C)c2c(n1)sc1c3ccccc3c(N)nc12	-102.2*
Cc1nc2n(Cc3ccccc3)c3ccccc3n2c1C(=S)Nc1ccccc1	-113.8*
CCCC(=O)N1CCc2c([nH]c3ccccc23)C1c1ccc(OCC)cc1 (configuration not stated)	-37.4
CC(C)C(=O)N1CCCC1c1nc(N(C)C)ncc1-c1ccc(Cl)cc1 (configuration not stated)	-4.5
COc1cccc(-c2nc3c(s2)CN(C(=O)Nc2ccc(OC)c(OC)c2)CC3)c1	19.0
Cc1nonc1CC(=O)N1[C@@H]2CC[C@H]1CN(C)C(=O)C2	10.7
Cc1ncsc1C(=O)N[C@H](Cn1nnc2ccccc21)C(C)C	8.1
CCCS(=O)(=O)N1CC[C@@H]2C[C@H](c3ccncn3)O[C@H]2C1	135.7
CC(C)NC(=O)c1cc2c(nc1NCC1CC1)CCN(Cc1ccccn1)CC2	4.7
CC(NC(=O)c1nc(Nc2ccc(F)cc2)c2ccccc2n1)c1ccccc1 (configuration not stated)	-8.1
COc1cccc(NC(=O)N2CCCC3(C2)Nc2cccnc2NC3=NC2CCCC2)c1 (configuration not stated)	-6.8
Cc1cccn2c(CNC(=O)c3cc(-c4ccccc4O)n[nH]3)cnc12	4.0
Cc1nc(-c2ccccc2F)sc1C(=O)NCc1nc(Cc2ccccc2)no1	-6.2
CCN(CC)CCCC(C)Nc1c2ccc(Cl)cc2nc2ccc(OC)cc12 (configuration not stated)	-72.4*!
CCOC(=O)N1CCC2(CC1)OC(=O)C(C)=C2C(=O)NCc1ccc2c(c1)OCO2	123.9
Cc1ccc(F)cc1S(=O)(=O)N1CCC(c2nc(C(=O)N3CCCCC3)c(C)o2)CC1	-77.1*
O=C1CC(Sc2ccc(Cl)cc2)C(=O)N1c1cc(F)c(Br)cc1F (configuration not stated)	-84.5*
COc1ccc(CN(C)C[C@@H]2OCCCC[C@@H](C)Oc3ccc(NC(=O)C4CCCCC4)cc3C(=O)N([C@@H](C)CO)C[C@H]2C)cc1	-3.2
CCn1c(=O)c(C(=O)Nc2ccccc2OC)c(O)c2ccccc21	70.1
SMILES	Tgondii IFNg
O=c1ccc2cc(S(=O)(=O)NCc3ccccn3)ccc2o1	18.3
O=C(Cn1ncc2c(N3CCOCC3)ncnc21)NCc1cccc(Br)c1	165.2
Cc1cc2ncn(CCC(=O)NC(C)c3ccc(N4CCOCC4)cc3)c2cc1C (configuration not stated)	-7.0
CC(C)=CCc1c2c(c3occ(-c4ccc(O)c(O)c4)c(=O)c3c1O)C=CC(C)(C)O2	-24.8
Cc1ccc(-c2nc(C)c(CCNC(=O)C(=O)Nc3ccc4c(c3)OCO4)s2)cc1	-69.4
COc1ccc(CCC(=O)Nc2ccc(N3CCOCC3)c(Cl)c2)cc1	66.4
O=C(NC(=S)SCc1ccccc1)c1ccc(C(F)(F)F)cc1	-9.6
COc1cccc(-c2nc3c(s2)CN(C(=O)Nc2ccc(OC)cc2OC)CC3)c1	35.1
Cc1cccc(-c2nc(Cn3c(=O)c4c(C(=O)N5CCCCC5)cc(C)nc4n(C)c3=O)c(C)o2)c1	1.6
COc1ccc(CNC(=O)Cn2ncc3c(N4CCCC4)ncnc32)cc1	24.7
Cc1ccccc1C(=O)NCCc1sc(-c2cccc(F)c2)nc1C	15.3
Cc1ccc(Nc2nc(C(=O)NCCc3ccco3)nc3ccccc23)cc1	-29.4
CC1c2snnc2-c2cc(Cl)ccc2S1(=O)=O (configuration not stated)	-102.5*
Cn1ncc2c(NCCSc3cn[nH]n3)nc(C3CCCC3)nc21	-17.8
CNC(=O)c1cc(=O)n(CC(=O)Nc2ccccc2C(F)(F)F)c2ccccc12	3.3
CCOCC(=O)N1Cc2nnn(C)c2C(COCc2ccccn2)C1 (configuration not stated)	99.0
Cc1cc(-c2cnc3cc(C)nn3c2C2CCCN(CC(=O)N(C(C)C)C(C)C)C2)on1 (configuration not stated)	-31.9
CCCCNc1nc(C(=O)OCC)nc2ccccc12	0.6
COc1ccc(OCC(=O)Nc2cccc(-c3nnc4c5ccccc5c(C)nn34)c2)cc1	-76.4*
Cn1cccc1C(=O)NC[C@@H]1OC[C@@H]2CCN(S(C)(=O)=O)C[C@H]21	18.2
CCCN(CCC)C(=O)c1cc2cccnc2n(Cc2ccccc2F)c1=O	34.3
Cc1ccccc1-c1ccc2c(c1)O[C@@H](CN(C)C(=O)Nc1ccc(C(F)(F)F)cc1)[C@H](C)CN([C@H](C)CO)S2(=O)=O	-92.4*
Cc1c(C(=O)NCCCN2CCOCC2)cc(C(C)(C)C)n1-c1ccccc1	-17.8
CN(C)CC(=O)N1CCc2sc(C(=O)Nc3ccc(Cl)cc3)cc21	-0.5
CCCc1cc(C(=O)N2CCCC(c3cc4ccccc4cn3)C2)n(C)n1 (configuration not stated)	-30.9

High-throughput results deposited in PubChem by Broad Institute.
